# Some of the results follow. The true hit rate is not given.
# Biological target: furin, P09958
# Test: furin cleavage Z-score vs untreated control; higher = more cleavage, active = 3.5 or more, inactive = 1 or less, 8 variable residues between constant flanks
# Method: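 Multiplexed peptide-cDNA fusion cleavage assay. 8-mer variable peptides flanked by constant Cys-Ala (N-term) and Ala-Gly-Asn-Ala-Ser-Ala-Ser-Ala (C-term) and conjugated to a cDNA oligonucleotide were bead-immobilised via the N-terminus. They were treated with purified furin at a 1:10 enzyme:substrate ratio in 50 mM HEPES pH 7.5, 1 mM CaCl2, 100 mM NaCl for 7.5, 15 or 30 min. Released cDNA was counted by next-generation sequencing, and log counts versus no-furin controls were lowess-adjusted and converted to robust Z-scores.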
# Chain of furin, P09958 (P09958 whole entry): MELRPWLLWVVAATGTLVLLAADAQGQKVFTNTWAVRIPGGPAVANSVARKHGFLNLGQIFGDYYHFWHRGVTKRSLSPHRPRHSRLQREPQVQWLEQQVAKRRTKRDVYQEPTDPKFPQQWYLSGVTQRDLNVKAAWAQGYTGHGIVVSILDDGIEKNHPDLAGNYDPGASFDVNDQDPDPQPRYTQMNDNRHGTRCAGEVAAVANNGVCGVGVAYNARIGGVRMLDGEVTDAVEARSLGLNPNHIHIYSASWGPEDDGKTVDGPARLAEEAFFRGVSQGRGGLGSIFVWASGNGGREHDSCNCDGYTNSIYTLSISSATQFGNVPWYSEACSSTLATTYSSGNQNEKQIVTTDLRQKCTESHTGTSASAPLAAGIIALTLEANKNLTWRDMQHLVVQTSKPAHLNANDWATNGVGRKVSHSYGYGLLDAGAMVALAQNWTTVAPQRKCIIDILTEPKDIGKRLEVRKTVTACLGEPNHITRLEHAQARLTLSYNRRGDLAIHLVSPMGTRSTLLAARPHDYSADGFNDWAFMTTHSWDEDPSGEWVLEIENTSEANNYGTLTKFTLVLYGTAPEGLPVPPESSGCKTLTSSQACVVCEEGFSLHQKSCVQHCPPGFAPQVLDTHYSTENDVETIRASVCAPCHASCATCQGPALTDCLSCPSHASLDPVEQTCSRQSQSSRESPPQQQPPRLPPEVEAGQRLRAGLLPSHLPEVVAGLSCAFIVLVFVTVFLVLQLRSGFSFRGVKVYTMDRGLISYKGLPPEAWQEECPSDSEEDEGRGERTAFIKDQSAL
Sequence,furin cleavage Z-score (7.5 min),furin cleavage Z-score (15 min),furin cleavage Z-score (30 min)
CAFQYSPGQRAGNASASA [HC1467],-0.221 (inactive),-0.464 (inactive),-2.47 (inactive)
CAYRYRRRRSAGNASASA [FS-1440],4.89 (active),5.22 (active),3.7 (active)
CARYQRRSRSAGNASASA [FS-1655],7.45 (active),7.54 (active),8.29 (active)
CAYDTRCFDSAGNASASA [HC1480],-1.56 (inactive),0.436 (inactive),0.927 (inactive)
CAYRKRQCRSAGNASASA [FS-393],5.64 (active),5.62 (active),3.16
CAYRRRRSRSAGNASASA [FS-1296],7.22 (active),8.22 (active),6.95 (active)
CAYRRRPPRSAGNASASA [FS-111],1.85,1.04,0.965 (inactive)
CATTPISGSWAGNASASA [HC45],-0.899 (inactive),-0.739 (inactive),-0.823 (inactive)
CASLPCSAHLAGNASASA [HC2485],-0.663 (inactive),0.376 (inactive),0.512 (inactive)
CAMRECSQHLAGNASASA [HC1693],-1.86 (inactive),1.41,0.442 (inactive)
CASLEVVTSTAGNASASA [HC2277],-0.584 (inactive),-0.0293 (inactive),0.688 (inactive)
CAYIPRILGPAGNASASA [FS-1875],-0.849 (inactive),-0.994 (inactive),-2.27 (inactive)
CAEVVTSTSVAGNASASA [HC2237],0.559 (inactive),-1.07 (inactive),-1.09 (inactive)
CARYIRSERSAGNASASA [FS-1611],6.49 (active),8.32 (active),8.42 (active)
CATRKTSERSAGNASASA [HC185],0.0798 (inactive),1.75,1.32
CATTLCSGSWAGNASASA [HC1865],-0.162 (inactive),-0.533 (inactive),0.486 (inactive)
CATTPCFGSWAGNASASA [HC66],0.204 (inactive),0.119 (inactive),-0.471 (inactive)
CARPFRQVLAAGNASASA [FS-2738],-0.792 (inactive),0.095 (inactive),-0.451 (inactive)
CARKRRAPHGAGNASASA [FS-2493],4.63 (active),5.64 (active),5.6 (active)
CARKRRAPLAAGNASASA [FS-2698],6.06 (active),7.82 (active),7.26 (active)
CARKRRKGKAAGNASASA [FS-2973],-1.27 (inactive),1.85,0.732 (inactive)
CARKRRRQHGAGNASASA [FS-2974],-0.939 (inactive),-0.0293 (inactive),0.389 (inactive)
CALSTTGEIPAGNASASA [HC844],0.383 (inactive),-0.16 (inactive),0.771 (inactive)

Sequence,furin cleavage Z-score (7.5 min),furin cleavage Z-score (15 min),furin cleavage Z-score (30 min)
CARRKRRQTGAGNASASA [FS-2516],8.82 (active),9.35 (active),7.88 (active)
CARRKRRHHKAGNASASA [FS-1969],1.16,4.53 (active),5.66 (active)
CARRKRAGGGAGNASASA [FS-2067],4.24 (active),4.92 (active),5.33 (active)
CARRKRIVGGAGNASASA [FS-2228],0.169 (inactive),1.22,2.08
CARRKRFPGKAGNASASA [FS-1918],0.56 (inactive),2.63,3.28
CARRKRLRHRAGNASASA [FS-3054],-0.105 (inactive),-0.397 (inactive),-1.97 (inactive)
CARSCRILHKAGNASASA [FS-2457],0.718 (inactive),0.25 (inactive),0.502 (inactive)
CARRKRKSQRAGNASASA [FS-2402],1.07,2.8,3.58 (active)
CAHLEVVTSTAGNASASA [HC2275],-0.0236 (inactive),-0.0472 (inactive),-0.103 (inactive)
CAVTPCSAHLAGNASASA [HC2470],-2.91 (inactive),-0.94 (inactive),-1.39 (inactive)
CATSLTGRDKAGNASASA [HC683],0.711 (inactive),0.726 (inactive),0.633 (inactive)
CAVCTTPCSGAGNASASA [HC1950],-1.68 (inactive),1.7,0.388 (inactive)
CAHSTDATSIAGNASASA [HC820],0.202 (inactive),-1.29 (inactive),0.297 (inactive)
CATIETITLPAGNASASA [HC896],-1.51 (inactive),0.877 (inactive),-0.833 (inactive)
CAMEFCSQHLAGNASASA [HC1707],0.147 (inactive),0.288 (inactive),-0.0248 (inactive)
CAMEEVSQHLAGNASASA [HC3],0.556 (inactive),1.13,2.1
CARRKRQVRRAGNASASA [FS-2370],6.85 (active),8.4 (active),6.39 (active)
CARRVRDKDGAGNASASA [FS-2300],0.77 (inactive),1.62,2.04
CARRKKSQDGAGNASASA [FS-1775],0.168 (inactive),-0.316 (inactive),0.531 (inactive)
CARRKRQIYGAGNASASA [FS-3055],2.2,5.1 (active),6.81 (active)
CARRKRDLDGAGNASASA [FS-3052],11.5 (active),11.4 (active),8.25 (active)
CARRKRQVYGAGNASASA [FS-3204],6.12 (active),7.43 (active),7.08 (active)

# — the supplement of paper PMC3545927
